Data as given in PubChem BioAssay AID504652 (National Center for Advancing Translational Sciences (NCATS), 2011).
Out of some 360,000 compounds screened, about 11,000 (3.1%) were called active. Rule as the data show it: active = activity change below about -30%; inactive = the rest. Shown is part of a subset that was picked to be rich in actives.

Molecular target: D(1A) dopamine receptor (Homo sapiens) (UniProt P21728)
Assay: Antagonist of Human D 1 Dopamine Receptor: qHTS
Conditions: HEK293 TREx D1 cells, calcium flux, dopamine EC80; at 10 µM; hits give low values
Procedure, shortened: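 Calcium flux readout: force-coupled, inducible Hek293 Trex D1 line, cells induced overnight at 30 C with tetracycline, dye-loaded 30–90 min at RT. Antagonism scored against EC80 dopamine challenge given 180 s after compound.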
% is scaled to controls: 0 for no effect and ±100 for the full control effect.

Chain of D(1A) dopamine receptor (Homo sapiens) (P21728 whole entry, looked up): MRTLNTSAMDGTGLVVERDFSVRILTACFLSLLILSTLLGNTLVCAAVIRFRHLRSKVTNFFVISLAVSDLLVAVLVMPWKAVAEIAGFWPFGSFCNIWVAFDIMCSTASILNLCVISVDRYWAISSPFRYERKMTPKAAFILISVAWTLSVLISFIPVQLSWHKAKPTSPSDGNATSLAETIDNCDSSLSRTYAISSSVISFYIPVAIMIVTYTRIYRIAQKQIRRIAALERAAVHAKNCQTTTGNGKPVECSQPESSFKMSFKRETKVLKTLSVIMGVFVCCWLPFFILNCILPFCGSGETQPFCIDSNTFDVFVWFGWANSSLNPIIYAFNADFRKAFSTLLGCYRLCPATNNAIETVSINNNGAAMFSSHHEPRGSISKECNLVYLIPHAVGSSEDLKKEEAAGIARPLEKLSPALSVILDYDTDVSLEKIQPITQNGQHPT

| SMILES | activity change, negative = inhibition |
| --- | --- |
| Brc1cccc(-c2nnc3n2CCC3)c1 | 4.2% (inactive) |
| CCCSc1nc2[nH]ncc2c(=O)[nH]1 | -32.5% (active) |
| O=C(CS(=O)(=O)c1cccc2nsnc12)N1CCN(c2cccc(Cl)c2)CC1 | -13.7% (inactive) |
| CC(CNC(=O)c1nnc(Cc2cccc(F)c2)o1)c1ccccc1 (stereo not given) | 0.636% (inactive) |
| Cc1cc(C)c2nc(N(CCN(C)C)C(=O)/C=C/c3cccs3)sc2c1 | 6.71% (inactive) |
| CCCCc1ccc(NC(=O)NCc2cccnc2)cc1 | 19% (inactive) |
| Fc1ccccc1CNC(=S)Nc1ccc(Cl)cc1 | -38.1% (active) |
| COc1ccc(C2SCCN2S(=O)(=O)c2ccccc2)cc1OC (stereo not given) | -1.77% (inactive) |
| S=c1[nH]nc(-c2ccco2)n1/N=C/c1ccc(Br)s1 | -38.6% (active) |
| O=C(Nc1nncs1)c1cccc(S(=O)(=O)N2CCCCC2)c1 | 5.14% (inactive) |
| Cc1cc(C(=O)OCC(=O)c2c(N)n(C)c(=O)n(C)c2=O)c(C)o1 | -60.8% (active) |
| Cc1ccc(NC(=O)CN2C(=O)C(c3ccc(F)cc3)=NC23CCCCCC3)c(C)c1 | 2.24% (inactive) |
| CCn1cc(C(=O)N2CCN(c3cc(Cl)ccc3C)CC2)c(=O)c2cc(S(=O)(=O)N3CCCC3)ccc21 | -6.15% (inactive) |
| O=C(Cc1ccc(F)cc1)N1CCN=C1SCc1cccc([N+](=O)[O-])c1 | -1.86% (inactive) |
| N#Cc1nc(COc2ccc(Cl)cc2)oc1N1CCCC1 | -31.6% (active) |
| CCOC(=O)c1ccc(NC(=O)C2CC(=O)N(c3ccc4c(c3)OCCO4)C2)cc1 (stereo not given) | 6.91% (inactive) |
| CN1CCN(C(CNC(=O)c2ccccc2F)c2ccc3c(c2)OCO3)CC1 (stereo not given) | 8.69% (inactive) |
| CCOC(=O)c1cccc(NC(=O)c2cc(S(=O)(=O)N3CCCC(C)C3)cn2C)c1 (stereo not given) | -6.74% (inactive) |
| COc1ccc(Nc2ncnc3sc(C)cc23)cc1 | -13.7% (inactive) |
| Cc1ccc(NS(=O)(=O)c2ccc(-c3coc(C)n3)cc2)c(C)c1 | -39.4% (active) |
| Nn1c(SCC(=O)NC(=O)NC2CCCC2)nnc1-c1ccccc1F | -31.8% (active) |
| COc1cc(NC(=O)COc2ccccc2Cl)ccc1NC(=O)C(C)C | 0.361% (inactive) |
| O=C(COC(=O)C1CCCCC1)Nc1ccc([N+](=O)[O-])cc1 | -34.5% (active) |

| SMILES | activity change, negative = inhibition |
| --- | --- |
| Cc1ccc2ccc3c(c2n1)NS(=O)(=O)c1ccccc1-3 | 8.65% (inactive) |
| CCOC(=O)N1CCN(CC(=O)Nc2ccc(F)cc2)CC1 | 4.05% (inactive) |
| COc1ccc(Br)cc1CNC(=O)c1cc(=O)[nH]c2ccc(S(=O)(=O)N3CCCC3)cc12 | 2.78% (inactive) |
| CCn1c2ccccc2c2nnc(N3CCN(c4cc(C)ccc4C)CC3)nc21 | -7.14% (inactive) |
| S=C(NN=C1CCN(Cc2ccccc2)CC1)NC1CCCCC1 | 2.36% (inactive) |
| CCOC(=O)c1c(C)[nH]c(CCC(=O)NCCCN2CCN(c3cccc(Cl)c3)CC2)c1C | -31.4% (active) |
| COc1ccc(-c2nnc(SCC(=O)Nc3ccc(C(C)C)cc3)nc2-c2ccc(OC)c(OC)c2)cc1OC | -19.7% (inactive) |
| COc1cc(CNCCSc2nnnn2C)ccc1OCc1ccc(Cl)cc1Cl | 0.753% (inactive) |
| Cc1ccc(Nc2ccc(C(N)=O)cc2[N+](=O)[O-])cc1 | -47.2% (active) |
| CCOc1cc(-c2noc(CCCC(=O)NC3CCCCC3)n2)ccc1OC | -2.32% (inactive) |
| O=C(NCc1ccco1)c1nc2ncccn2n1 | 8.67% (inactive) |
| Cc1cccc(CSc2nnc(C)c(=O)n2N)c1 | -16.8% (inactive) |
| CCc1ccc(Oc2coc3cc(OC(=O)c4cc5ccccc5oc4=O)ccc3c2=O)cc1 | -33.2% (active) |
| Cc1c(C(=O)N2CCCC2)oc2c1-c1nn(CC(=O)NCc3ccc(OC(C)C)cc3)cc1CC2 | -7.55% (inactive) |
| Cc1ccc(NC(=O)c2cccc(S(=O)(=O)N3CCCc4ccccc43)c2)nc1 | 3.95% (inactive) |
| CCN(CCCNC(=O)c1cc2cc3cc(OC)ccc3nc2s1)c1ccccc1 | -2.73% (inactive) |
| CCNC(=O)N1CCNC(=O)C1CC(=O)Nc1ccc(C(=O)OCC)cc1 (stereo not given) | 11.7% (inactive) |
| C=C(C)CNc1cc(S(=O)(=O)N2CCOCC2)ccc1Oc1ccccc1 | -20.5% (inactive) |
| COc1ccc(NS(=O)(=O)c2ccc(NC(=S)NC(=O)CC(C)C)cc2)cc1 | -6.91% (inactive) |
| CCN(Cc1ccccc1)C(=O)Cc1ccc(OC)c(S(=O)(=O)N2CCOCC2)c1 | -8.6% (inactive) |
| CCCCC(CCC(=O)Nc1ccc(C(=O)OCC)cc1)C(=O)O (stereo not given) | -5.38% (inactive) |
| CN(c1ccccc1)S(=O)(=O)c1cccc(NC(=O)Cc2c(F)cccc2Cl)c1 | -47.4% (active) |
| Cc1cc(C)cc(NC(=O)Cn2nc(N3CCN(c4ccccc4)CC3)ccc2=O)c1 | 25.5% (inactive) |

| SMILES | activity change, negative = inhibition |
| --- | --- |
| CCc1cccc(C)c1NS(=O)(=O)c1ccc(-c2cc(C)no2)s1 | 24.4% (inactive) |
| CCCS(=O)(=O)Nc1cccc(-c2cn3ccsc3n2)c1 | -4.71% (inactive) |
| CCCNC(=O)c1ccc2c(c1)ncn2-c1ccc(C)cc1C | -21.9% (inactive) |
| CC(C)C[C@H](NC(=O)C1CCC(CNC(=O)[C@@H]2CCCN2C(=O)OC(C)(C)C)CC1)C(=O)O (stereo not given in full) | -1.98% (inactive) |
| COc1ccc(CCn2cc3c(c2-c2ccc(Br)cc2)c(=O)n(C)c(=O)n3C)cc1OC | 2.27% (inactive) |
| Cc1ccc(S(=O)(=O)NCc2nc3nc(C)cc(C)n3n2)cc1 | -1.58% (inactive) |
| COc1cccc(C(=O)NC2CCN(C#N)CC2)c1 | 4.13% (inactive) |
| COc1ccc(C2Nc3ccccc3C(=O)N2c2ccc(Cl)cc2)cc1Cn1cc([N+](=O)[O-])cn1 (stereo not given) | -30.3% (active) |
| COCc1ccc(CN2CCC(Oc3ccc(C(=O)NCc4ccccn4)cc3)CC2)o1 | -5.9% (inactive) |
| COc1ccc(C(=O)NC2CC2)cc1OC1CCN(Cc2cnn(C)c2)CC1 | -6.25% (inactive) |
| Cc1cc(C)n(Cc2cnc(N3CCOCC3)s2)n1 | -31% (active) |
| NS(=O)(=O)c1ccc(NC(=O)COc2ccc(S(=O)(=O)NC3CCCCC3)cc2)cc1 | 9.54% (inactive) |
| Cc1ccc2c(=O)c(C(=O)c3ccc(Cl)cc3)cn(CC(=O)NC3CCCCC3)c2n1 | -2.17% (inactive) |
| COC(=O)c1ccccc1NC(=O)Cn1c(=O)cc(C)c2c(C)nn(-c3cccc(Cl)c3C)c21 | 11.3% (inactive) |
| Cc1cc2oc(C(=O)N(Cc3ccc(Cl)cc3)Cc3ccco3)c(C)c2cc1Cl | -1.03% (inactive) |
| NS(=O)(=O)c1ccc(Nc2nc(-c3ccccc3)cs2)cc1 | -31.8% (active) |
| COc1cc(C(CC(=O)NCCC(C)C)N2Cc3ccccc3C2=O)cc(OC)c1OC (stereo not given) | -5.18% (inactive) |
| O=C1C(=O)N(CCCO)C(c2ccccc2)/C1=C(\O)c1ccc(Br)cc1 (stereo not given) | -7% (inactive) |
| Fc1cccc(-n2ncc3c2ncn2nc(-c4ccccc4Cl)nc32)c1 | -8.03% (inactive) |
| CC(=O)Nc1cc(C(=O)NCc2ccc(F)cc2Cl)ccc1Sc1ccc(Cl)cc1 | 9.87% (inactive) |
| Cc1ccc(C(C)NC(=O)Cn2nc(C)c([N+](=O)[O-])c2C)cc1 (stereo not given) | -12% (inactive) |
| CCOc1ccc(S(=O)(=O)N(CC(=O)NCCSCc2ccc(C)cc2)c2ccccc2)cc1 | -1.46% (inactive) |
| Cc1cc(C)nc(NC(=O)/C=C/c2ccc(Cl)cc2)n1 | 4.01% (inactive) |

| SMILES | activity change, negative = inhibition |
| --- | --- |
| NC(=O)CC[C@@H]1NC(=O)[C@H](CO)NC(=O)c2cc([N+](=O)[O-])cc(I)c2NCC[C@@H](C(N)=O)NC1=O | -14% (inactive) |
| COCCNS(=O)(=O)c1cc(-c2nn3c(C)nnc3c3ccccc23)ccc1C | -4.16% (inactive) |
| COc1ccc(/C=C/C(=O)Nc2c(C)nn(C)c2C)cc1COc1ccc(Br)cc1 | 9.14% (inactive) |
| S=C(Nc1ccc(Br)cc1)NC1CCN(Cc2ccccc2)CC1 | -68.5% (active) |
| CC(=O)c1cc(C#N)c(SCC(=O)Nc2nccs2)nc1C | 2.32% (inactive) |
| Cc1ccc(C(=O)Cn2cccn2)cc1 | -6.01% (inactive) |
| CCCCn1c(=N)c(S(=O)(=O)c2ccccc2)cc2c(=O)n3cccc(C)c3nc21 | 1.3% (inactive) |
| Cc1ccccc1C(=O)N1CCN(c2ccc(NC(=O)c3cccs3)cc2)CC1 | -61.2% (active) |
| Cc1ccc(-c2nc(CS(=O)(=O)CC(=O)NCc3ccccc3Cl)c(C)o2)cc1 | 3.92% (inactive) |
| O=[N+]([O-])c1cccc(S(=O)(=O)NCc2ccccn2)c1 | 8.53% (inactive) |
| CCOc1ccc(-c2cc3nc(C4CCN(C(=O)OC(C)(C)C)CC4)c(C(=O)Nc4cccc(CC)c4)cn3n2)cc1 | 2.76% (inactive) |
| COc1ccc(N2C(=O)CS(=O)(=O)C23C(=O)N(Cc2ccc(C)cc2)c2ccccc23)cc1Cl (stereo not given) | -16% (inactive) |
| CC1=C(C(=O)OCC(C)C)C(c2ccc(OCc3ccccc3)cc2)N2C(=O)CCSC2=N1 (stereo not given) | 4.42% (inactive) |
| CCCNC(=O)C(CC)n1nc(CC)n2c(cc3oc(C)cc32)c1=O (stereo not given) | 5.42% (inactive) |
| COc1ccc(CN2CCCC(C(=O)c3ccc(Cl)cc3)C2)cc1Cn1cncn1 (stereo not given) | -13.5% (inactive) |
| CC(=O)Nc1cccc(C(=O)OCC(=O)c2ccc3c(c2)OCO3)c1 | -0.144% (inactive) |
| O=S(=O)(c1ccccc1)c1nc(-c2ccccc2)oc1NCCCN1CCOCC1 | -15% (inactive) |
| O=C(NC1CCCCC1)c1ccc(CNc2c(N3CCOCC3)c(=O)c2=O)cc1 | 11.4% (inactive) |
| CC(=O)N1CCN(CC(=O)Nc2ccc(C)c(F)c2)CC1 | 1.94% (inactive) |
| COc1ccc2c(c1)c(N1CCCC1=O)c(C(=O)Nc1ccc(OC)c(Cl)c1)n2C | 11.9% (inactive) |
| CC(=O)N[C@@H](C)C(=O)N1CCC(n2nccc2NC(=O)CCCc2ccccc2)CC1 | -35.7% (active) |
